A selection: hits, their analogues and other compounds. The true share with any hit is near 3.9%.
CCHF vOTU inh: blocks the CCHF virus ovarian tumor domain protease | CCHFV vOTU protease, Pep-AMC fluorescence | inhibition, % at 11.5 µM | 0.55% of 370,000 active | AID 651958; in the data active = inhibition above about 30%; also: 0% = vehicle wells with enzyme and 100% = no enzyme wells
GDH-TPI counter-1: GDH-TPI coupled enzyme inhibition counter-screen | 1.2% of 360,000 active | AID 588335 | GDH-TPI coupled enzyme counterscreen, NADH absorbance | inhibition, % at 4.8 µM; in the data active = inhibition above about 30%;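 also: 0% = DMSO wells and 100% = wells lacking the enzyme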
FBA Mtb inh: inhibits M. tuberculosis FBA enzyme; AID 588726; P9WQA3; purified M. tuberculosis FBA, fluorescence read-out; 2.3% of 360,000 active; inhibition, % at 1 µM;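 also: 0% = vehicle and 100% = reference inhibitor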
Target sequence (P9WQA3 whole entry, looked up): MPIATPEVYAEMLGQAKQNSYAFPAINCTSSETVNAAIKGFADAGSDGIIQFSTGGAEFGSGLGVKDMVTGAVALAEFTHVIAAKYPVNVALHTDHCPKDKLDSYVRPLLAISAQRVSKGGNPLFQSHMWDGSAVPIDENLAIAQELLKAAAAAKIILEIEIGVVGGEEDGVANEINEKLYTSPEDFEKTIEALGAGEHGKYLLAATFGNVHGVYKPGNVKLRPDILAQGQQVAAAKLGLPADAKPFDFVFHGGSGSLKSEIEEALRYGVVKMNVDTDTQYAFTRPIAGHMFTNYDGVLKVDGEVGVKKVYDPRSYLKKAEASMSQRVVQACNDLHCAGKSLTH
Vc quorum ag: inducers of Vibrio cholerae quorum light production without autoinducers. V. cholerae BH1578 lux reporter, luminescence, 6 h. activation, % at 18.7 µM. 0.16% of 350,000 active; in the data active = activation mostly above about 9.7%, no sharp cut-off
Mtb FBA inh conf: confirmation of M. tuberculosis fructose-bisphosphate aldolase inhibitors | shares compounds with FBA Mtb inh | purified M. tuberculosis FBA, fluorescence read-out | inhibition, % at 1 µM | 78% of 5,600 active | AID 651616;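 also: 0% = vehicle wells and 100% = reference inhibitor wells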
GDH-TPI counter-2: inhibits GDH-TPI coupling enzymes, flagging Mtb FBA hits. GDH-TPI coupled enzyme counterscreen, fluorescence. 81% of 5,600 active. shares compounds with FBA Mtb inh. inhibition, % at 1 µM; in the data active = inhibition above about 10%
GDH-TPI DR: inhibits GDH-TPI coupling enzymes in dose response. IC50, µM. GDH-TPI coupled enzyme assay, fluorescence, artifact counterscreen. 79% of 170 active. shares compounds with FBA Mtb inh; call rule not given here
Numbers without * were called inactive; i = inactive; · = no result shown; + = active, no number. Rule as the data show it, unless noted: active = inhibition above about 27%; inactive = the rest.

SMILES | CCHF vOTU inh | GDH-TPI counter-1 | FBA Mtb inh | Vc quorum ag | Mtb FBA inh conf | GDH-TPI counter-2 | others
COc1ccc2c(C)c(CC(=O)N3CCN(C(=O)C4COc5ccccc5O4)CC3)c(=O)oc2c1C (stereo not given) | -61 | 9 | 78* | 0 | 162* | 131*
CCOCCCNC(=O)c1cc2c(s1)-c1ccccc1SC2 | 16 | 4 | -4 | 0 | · | ·
O=C(NCc1cccnc1)c1cc(Sc2ccc(F)cc2F)nc2ccccc12 | -1 | 5 | -1 | i | · | ·
CCOC(=O)N1CCC(Nc2nc3ccccc3n3nnnc23)CC1 | -8 | 16 | 35* | i | 47* | 40*
O=c1oc2ccc3ccccc3c2cc1-c1nnc(-c2ccccc2)o1 | -21 | 1 | 51* | 1 | 39* | 32*
CCN(CC(=O)Nc1ccc2c(c1)OCCO2)C(=O)/C=C/c1cccc(C(F)(F)F)c1 | 26 | -4 | 0 | i | · | ·
CCc1cc(=O)oc2cc(OCC=C(C)C)ccc12 | -14 | 4 | 36* | i | 35* | 30*
CCN(CC)CCNC(=O)c1cc2c(=O)n(C)c3ccccc3c2s1 | -101 | 11 | 71* | 0 | 129* | 87*
Cc1ccc(-n2nc3ccc(N)cc3n2)c(C)c1 | -128 | 20 | 100* | -1 | + | +
CC1=CC2=NCC(O)CN2C=C1 (stereo not given) | -15 | -4 | 28* | -1 | 12 | -5 | GDH-TPI DR=9.3*
CCCN1C(=O)c2ccccc2NC1c1ccc(C)cc1 (stereo not given) | -85 | 3 | 78* | -1 | 5 | -2
COc1cc2[nH]c(-c3cccc(F)c3)cc(=O)c2cc1OC | -18 | -4 | 28* | i | 82* | 64*
CCOC(=O)N1CCN(CC(=O)Nc2c(C(=O)OC)[nH]c3ccccc23)CC1 | -5 | 0 | 10 | 1 | · | ·
COc1ccc2oc(C(=O)OCC(=O)N(C)Cc3ccccc3)c(C)c2c1 | -1 | 2 | 31* | -1 | 158* | 168*
CC1(C(=O)Nc2ccc(Cl)c(C(F)(F)F)c2)Cc2c(-c3ccc4c(c3)OCO4)ccnc2O1 (stereo not given) | 14 | -1 | 4 | i | · | ·
CN(C)c1ccc(C#Cc2ccc3cc(CCO)oc(=O)c3c2)cc1 | · | 4 | 13 | -4 | · | ·
O=c1nc2n(CCO)c3ccccc3cc-2c(=O)[nH]1 | -62 | 16 | 96* | · | 77* | 56*
CN1C(=O)/C(=C\c2ccc(OC(=O)c3ccco3)cc2)SC1=S | 6 | -5 | 3 | 0 | · | ·
COC(=O)CCC(=O)NNC(=O)C1CC1(c1ccccc1)c1ccccc1 (stereo not given) | 3 | 4 | 1 | 0 | · | ·
NC(=O)c1ncn([C@@H]2O[C@H](C(=O)N3CCN(CC(=O)Nc4ccccn4)CC3)[C@@H](O)[C@H]2O)n1 | 5 | · | · | · | · | ·
CCCNC(=O)c1ccc2nc(-c3ccccc3)c(-c3ccccc3)nc2c1 | 2 | 20 | 31* | 2 | 62* | 41*
CCc1cc2c(CN3CCN(Cc4ccccc4)CC3)cc(=O)oc2cc1O | -202 | 7 | 97* | -1 | 113* | 93*
Cc1ccccc1OCC(O)CN(CCO)Cc1ccccc1 (stereo not given) | 4 | -6 | 3 | -1 | · | ·
O=C1OC(Nc2ncccn2)c2ccccc21 (stereo not given) | -58 | 12 | 0 | -1 | · | ·
CCCC[n+]1c2ccccc2cc2ccccc21 | -24 | -17 | 11 | -1 | · | ·
SMILES | CCHF vOTU inh | GDH-TPI counter-1 | FBA Mtb inh | Vc quorum ag | Mtb FBA inh conf | GDH-TPI counter-2 | others
Cc1ccccc1CN1C(=O)CS/C1=N/N=C/c1ccco1 | 1 | 11 | 0 | -1 | · | ·
Cc1ccc(-n2nc3ccc(N)cc3n2)cc1Cl | -76 | 6 | 28* | i | 59* | 47*
OC[C@@H]1[C@@H](c2ccc(Cl)cc2)C(c2ccccc2)=NN1c1ccccc1 | -37 | 11 | 54* | 1 | 110* | 78*
CCc1cc2c(COC(=O)c3c(C)noc3C)cc(=O)oc2cc1O | -13 | 32* | 33* | i | 85* | 62*
CCN(c1ccccc1)S(=O)(=O)c1ccc(C(=O)NNC(=O)c2ccccc2F)cc1 | 6 | 8 | -3 | i | · | ·
CN(C)c1nc(OCc2ccccc2)c2ncc(=O)[nH]c2n1 | -8 | 17 | 31* | -1 | 10 | -4 | GDH-TPI DR=4.9*
Cc1c(NC(=O)COc2ccc3ccc(=O)oc3c2)c(=O)n(-c2ccccc2)n1C | -18 | 15 | 79* | -4 | 64* | 57*
CCCCOc1ccc(C(=O)NCC(=O)NC2CCN(Cc3ccccc3)CC2)cc1 | -5 | -11 | 0 | 0 | · | ·
Cc1cnccc1CNC(=O)CC1C(=O)NCCN1CC(C)(C)C (stereo not given) | -1 | -6 | -2 | 0 | · | ·
NC(=O)c1ncn([C@@H]2O[C@H](C(=O)N[C@H](Cc3c[nH]c4ccccc34)C(=O)O)[C@@H](O)[C@H]2O)n1 | -2 | · | · | · | · | ·
COc1ccccc1NS(=O)(=O)c1cc(N)ccc1N1CCOCC1 | -1 | 6 | -1 | -2 | · | ·
COC(=O)C1(C)Nc2ccccc2C(=O)N1c1ccccc1C (stereo not given) | -38 | 16 | 52* | 0 | 102* | 71*
COc1cc(OC)c(C2=NOC(C(=O)Nc3ccc4c(c3)OCO4)C2)cc1Cl (stereo not given) | 15 | 1 | 57* | 0 | 53* | 42*
O=C1OCCC1S(=O)(=O)c1ccc2ccccc2c1 (stereo not given) | 5 | 5 | 1 | 0 | · | ·
COc1ccc(CSc2nc(C)cc(C)c2C#N)cc1 | -9 | 15 | 2 | 1 | · | ·
COc1ccc(Nc2c(-c3ccco3)nc3cccc(C)n23)cc1 | 4 | -4 | 3 | 0 | · | ·
CN1C(=O)c2ccc(NC(=O)c3cccc(N4C(=O)CCC4=O)c3)cc2C1=O | -66 | 8 | 28* | 1 | 81* | 93*
COc1ccc(CCNC(=O)c2cc3c(=O)n4ccccc4nc3n(CC3CCCO3)c2=N)cc1 (stereo not given) | -11 | 16 | 15 | -1 | · | ·
Cc1cc(F)ccc1C(O)c1ncc(-c2cccc3ccccc23)[nH]1 (stereo not given) | -8 | 13 | 31* | 0 | -3 | -5
Cc1ccc(-c2cc3cccc[n+]3cc2-c2ccc(C)cc2)cc1 | -27 | 21 | 40* | 0 | 126* | 98*
CCOc1cc(S(=O)(=O)N2CCC(Cc3ccccc3)CC2)c(OCC)cc1-n1cnnn1 | -5 | 20 | 8 | i | · | ·

High-throughput results as filed in PubChem BioAssay.
